Measurements from paper PMC11062922 (Nature Chemical Biology, 2023).
Read-outs that look alike come from different tables or passages of the source.

Columns and labels:
[1] = tested on: MARK4; settings: read-out: apparent Kd, n = 1
[2] = tested on: NTRK1; settings: read-out: apparent Kd, n = 1
[3] = compound concentrations:100 nM and 1000 nM (sheet 'Lestaurtinib' of Supplementary Table 1),run:Lestaurtinib_02724_R3,Plate:MR021
[4] = compound concentrations:100 nM and 1000 nM (sheet 'Lestaurtinib' of Supplementary Table 1),run:Lestaurtinib_02741_R2,Plate:MR023
[5] = compound concentrations:100 nM and 1000 nM (sheet 'Lestaurtinib' of Supplementary Table 1),run:Lestaurtinib_02741_R3,Plate:MR023
[6] = compound concentrations:100 nM and 1000 nM (sheet 'Lestaurtinib' of Supplementary Table 1),run:Lestaurtinib_02748_R1,Plate:MR024

Substance: Lestaurtinib
- potency estimated from few doses [1, 3]: 113 nM
- potency estimated from few doses [1, 4]: 144 nM
- potency estimated from few doses [1, 5]: 82.4 nM
- potency estimated from few doses [1, 6]: 151 nM
- potency estimated from few doses ([1]; compound concentrations:100 nM and 1000 nM (sheet 'Lestaurtinib' of Supplementary Table 1),run:Lestaurtinib_02748_R2,Plate:MR024): 97.8 nM
- potency estimated from few doses ([1]; compound concentrations:100 nM and 1000 nM (sheet 'Lestaurtinib' of Supplementary Table 1),run:Lestaurtinib_02748_R3,Plate:MR024): 98.7 nM
- potency estimated from few doses ([1]; compound concentrations:100 nM and 1000 nM (sheet 'Lestaurtinib' of Supplementary Table 1),run:Lestaurtinib_02752_R1,Plate:MR025): 84.2 nM
- potency estimated from few doses ([1]; compound concentrations:100 nM and 1000 nM (sheet 'Lestaurtinib' of Supplementary Table 1),run:Lestaurtinib_02752_R3,Plate:MR025): 113 nM
- potency estimated from few doses ([1]; compound concentrations:100 nM and 1000 nM (sheet 'Lestaurtinib' of Supplementary Table 1),run:Lestaurtinib_02765_R1,Plate:MR026): 86.1 nM
- potency estimated from few doses ([1]; compound concentrations:100 nM and 1000 nM (sheet 'Lestaurtinib' of Supplementary Table 1),run:Lestaurtinib_02765_R3,Plate:MR026): 95.3 nM
- potency estimated from few doses ([1]; compound concentrations:100 nM and 1000 nM (sheet 'Lestaurtinib' of Supplementary Table 1),run:Lestaurtinib_02766_R1,Plate:MR027): 154 nM
- potency estimated from few doses ([1]; compound concentrations:100 nM and 1000 nM (sheet 'Lestaurtinib' of Supplementary Table 1),run:Lestaurtinib_02766_R2,Plate:MR027): 63.6 nM
- potency estimated from few doses ([1]; compound concentrations:100 nM and 1000 nM (sheet 'Lestaurtinib' of Supplementary Table 1),run:Lestaurtinib_02766_R3,Plate:MR027): 76.7 nM
- potency estimated from few doses ([1]; compound concentrations:100 nM and 1000 nM (sheet 'Lestaurtinib' of Supplementary Table 1),run:Lestaurtinib_02768_R1,Plate:MR028): 92.1 nM
- potency estimated from few doses ([1]; compound concentrations:100 nM and 1000 nM (sheet 'Lestaurtinib' of Supplementary Table 1),run:Lestaurtinib_02768_R3,Plate:MR028): 80.6 nM
- potency estimated from few doses ([1]; compound concentrations:100 nM and 1000 nM (sheet 'Lestaurtinib' of Supplementary Table 1),run:Lestaurtinib_02795_R1,Plate:MR022): 115 nM
- potency estimated from few doses ([1]; compound concentrations:100 nM and 1000 nM (sheet 'Lestaurtinib' of Supplementary Table 1),run:Lestaurtinib_02795_R2,Plate:MR022): 157 nM
- potency estimated from few doses ([1]; compound concentrations:100 nM and 1000 nM (sheet 'Lestaurtinib' of Supplementary Table 1),run:Lestaurtinib_02802_R2,Plate:MR029): 86 nM
- potency estimated from few doses ([1]; compound concentrations:100 nM and 1000 nM (sheet 'Lestaurtinib' of Supplementary Table 1),run:Lestaurtinib_02802_R3,Plate:MR029): 77.8 nM
- potency estimated from few doses ([1]; compound concentrations:100 nM and 1000 nM (sheet 'Lestaurtinib' of Supplementary Table 1),run:Lestaurtinib_02896_R2,Plate:MR030): 141 nM
- potency estimated from few doses ([1]; compound concentrations:100 nM and 1000 nM (sheet 'Lestaurtinib' of Supplementary Table 1),run:Lestaurtinib_02896_R3,Plate:MR030): 87.4 nM
- potency estimated from few doses ([1]; compound concentrations:100 nM and 1000 nM (sheet 'Lestaurtinib' of Supplementary Table 1),run:Lestaurtinib_03172_R1,Plate:MR031): 86.8 nM
- potency estimated from few doses ([1]; compound concentrations:100 nM and 1000 nM (sheet 'Lestaurtinib' of Supplementary Table 1),run:Lestaurtinib_03172_R2,Plate:MR031): 297 nM
- potency estimated from few doses ([1]; compound concentrations:100 nM and 1000 nM (sheet 'Lestaurtinib' of Supplementary Table 1),run:Lestaurtinib_03252_R1,Plate:MR032): 41.6 nM
- potency estimated from few doses ([1]; compound concentrations:100 nM and 1000 nM (sheet 'Lestaurtinib' of Supplementary Table 1),run:Lestaurtinib_03252_R2,Plate:MR032): 59.5 nM
- potency estimated from few doses ([1]; compound concentrations:100 nM and 1000 nM (sheet 'Lestaurtinib' of Supplementary Table 1),run:Lestaurtinib_03260_R1,Plate:MR033): 469 nM
- potency estimated from few doses ([1]; compound concentrations:100 nM and 1000 nM (sheet 'Lestaurtinib' of Supplementary Table 1),run:Lestaurtinib_03260_R2,Plate:MR033): 609 nM
- potency estimated from few doses ([1]; compound concentrations:100 nM and 1000 nM (sheet 'Lestaurtinib' of Supplementary Table 1),run:Lestaurtinib_03260_R3,Plate:MR033): 165 nM
- potency estimated from few doses ([2]; compound concentrations:100 nM and 1000 nM (sheet 'Lestaurtinib' of Supplementary Table 1),run:Lestaurtinib_02339_R2,Plate:MR001): 1580 nM
- potency estimated from few doses ([2]; compound concentrations:100 nM and 1000 nM (sheet 'Lestaurtinib' of Supplementary Table 1),run:Lestaurtinib_02339_R3,Plate:MR001): 1910 nM
- potency estimated from few doses ([2]; compound concentrations:100 nM and 1000 nM (sheet 'Lestaurtinib' of Supplementary Table 1),run:Lestaurtinib_02364_R1,Plate:MR002): 893 nM
- potency estimated from few doses ([2]; compound concentrations:100 nM and 1000 nM (sheet 'Lestaurtinib' of Supplementary Table 1),run:Lestaurtinib_02364_R2,Plate:MR002): 971 nM
- potency estimated from few doses ([2]; compound concentrations:100 nM and 1000 nM (sheet 'Lestaurtinib' of Supplementary Table 1),run:Lestaurtinib_02364_R3,Plate:MR002): 789 nM
- potency estimated from few doses ([2]; compound concentrations:100 nM and 1000 nM (sheet 'Lestaurtinib' of Supplementary Table 1),run:Lestaurtinib_02381_R1,Plate:MR004): 763 nM
- potency estimated from few doses ([2]; compound concentrations:100 nM and 1000 nM (sheet 'Lestaurtinib' of Supplementary Table 1),run:Lestaurtinib_02381_R2,Plate:MR004): 626 nM
- potency estimated from few doses ([2]; compound concentrations:100 nM and 1000 nM (sheet 'Lestaurtinib' of Supplementary Table 1),run:Lestaurtinib_02381_R3,Plate:MR004): 1330 nM
- potency estimated from few doses ([2]; compound concentrations:100 nM and 1000 nM (sheet 'Lestaurtinib' of Supplementary Table 1),run:Lestaurtinib_02407_R1,Plate:MR005): 1580 nM
- potency estimated from few doses ([2]; compound concentrations:100 nM and 1000 nM (sheet 'Lestaurtinib' of Supplementary Table 1),run:Lestaurtinib_02422_R1,Plate:MR006): 1590 nM
- potency estimated from few doses ([2]; compound concentrations:100 nM and 1000 nM (sheet 'Lestaurtinib' of Supplementary Table 1),run:Lestaurtinib_02422_R2,Plate:MR006): 1420 nM
- potency estimated from few doses ([2]; compound concentrations:100 nM and 1000 nM (sheet 'Lestaurtinib' of Supplementary Table 1),run:Lestaurtinib_02437_R2,Plate:MR007): 1490 nM
- potency estimated from few doses ([2]; compound concentrations:100 nM and 1000 nM (sheet 'Lestaurtinib' of Supplementary Table 1),run:Lestaurtinib_02437_R3,Plate:MR007): 113 nM
- potency estimated from few doses ([2]; compound concentrations:100 nM and 1000 nM (sheet 'Lestaurtinib' of Supplementary Table 1),run:Lestaurtinib_02438_R1,Plate:MR008): 1000 nM
- potency estimated from few doses ([2]; compound concentrations:100 nM and 1000 nM (sheet 'Lestaurtinib' of Supplementary Table 1),run:Lestaurtinib_02438_R2,Plate:MR008): 1530 nM
- potency estimated from few doses ([2]; compound concentrations:100 nM and 1000 nM (sheet 'Lestaurtinib' of Supplementary Table 1),run:Lestaurtinib_02443_R1,Plate:MR009): 796 nM
- potency estimated from few doses ([2]; compound concentrations:100 nM and 1000 nM (sheet 'Lestaurtinib' of Supplementary Table 1),run:Lestaurtinib_02473_R1,Plate:MR010): 695 nM
- potency estimated from few doses ([2]; compound concentrations:100 nM and 1000 nM (sheet 'Lestaurtinib' of Supplementary Table 1),run:Lestaurtinib_02473_R2,Plate:MR010): 826 nM
- potency estimated from few doses ([2]; compound concentrations:100 nM and 1000 nM (sheet 'Lestaurtinib' of Supplementary Table 1),run:Lestaurtinib_02482_R2,Plate:MR011): 894 nM
- potency estimated from few doses ([2]; compound concentrations:100 nM and 1000 nM (sheet 'Lestaurtinib' of Supplementary Table 1),run:Lestaurtinib_02482_R3,Plate:MR011): 649 nM
- potency estimated from few doses ([2]; compound concentrations:100 nM and 1000 nM (sheet 'Lestaurtinib' of Supplementary Table 1),run:Lestaurtinib_02487_R2,Plate:MR012): 1150 nM
- potency estimated from few doses ([2]; compound concentrations:100 nM and 1000 nM (sheet 'Lestaurtinib' of Supplementary Table 1),run:Lestaurtinib_02487_R3,Plate:MR012): 921 nM
- potency estimated from few doses ([2]; compound concentrations:100 nM and 1000 nM (sheet 'Lestaurtinib' of Supplementary Table 1),run:Lestaurtinib_02496_R1,Plate:MR013): 946 nM
- potency estimated from few doses ([2]; compound concentrations:100 nM and 1000 nM (sheet 'Lestaurtinib' of Supplementary Table 1),run:Lestaurtinib_02496_R2,Plate:MR013): 1400 nM
- potency estimated from few doses ([2]; compound concentrations:100 nM and 1000 nM (sheet 'Lestaurtinib' of Supplementary Table 1),run:Lestaurtinib_02496_R3,Plate:MR013): 828 nM
- potency estimated from few doses ([2]; compound concentrations:100 nM and 1000 nM (sheet 'Lestaurtinib' of Supplementary Table 1),run:Lestaurtinib_02566_R2,Plate:MR014): 898 nM
- potency estimated from few doses ([2]; compound concentrations:100 nM and 1000 nM (sheet 'Lestaurtinib' of Supplementary Table 1),run:Lestaurtinib_02572_R1,Plate:MR015): 810 nM
- potency estimated from few doses ([2]; compound concentrations:100 nM and 1000 nM (sheet 'Lestaurtinib' of Supplementary Table 1),run:Lestaurtinib_02572_R3,Plate:MR015): 974 nM
- potency estimated from few doses ([2]; compound concentrations:100 nM and 1000 nM (sheet 'Lestaurtinib' of Supplementary Table 1),run:Lestaurtinib_02577_R2,Plate:MR016): 1300 nM
- potency estimated from few doses ([2]; compound concentrations:100 nM and 1000 nM (sheet 'Lestaurtinib' of Supplementary Table 1),run:Lestaurtinib_02584_R2,Plate:MR017): 1000 nM
- potency estimated from few doses ([2]; compound concentrations:100 nM and 1000 nM (sheet 'Lestaurtinib' of Supplementary Table 1),run:Lestaurtinib_02601_R1,Plate:MR018): 1580 nM
- potency estimated from few doses ([2]; compound concentrations:100 nM and 1000 nM (sheet 'Lestaurtinib' of Supplementary Table 1),run:Lestaurtinib_02601_R2,Plate:MR018): 673 nM
- potency estimated from few doses ([2]; compound concentrations:100 nM and 1000 nM (sheet 'Lestaurtinib' of Supplementary Table 1),run:Lestaurtinib_02601_R3,Plate:MR018): 924 nM
- potency estimated from few doses ([2]; compound concentrations:100 nM and 1000 nM (sheet 'Lestaurtinib' of Supplementary Table 1),run:Lestaurtinib_02606_R2,Plate:MR019): 1210 nM
- potency estimated from few doses ([2]; compound concentrations:100 nM and 1000 nM (sheet 'Lestaurtinib' of Supplementary Table 1),run:Lestaurtinib_02606_R3,Plate:MR019): 1600 nM
- potency estimated from few doses ([2]; compound concentrations:100 nM and 1000 nM (sheet 'Lestaurtinib' of Supplementary Table 1),run:Lestaurtinib_02624_R1,Plate:MR020): 1300 nM
- potency estimated from few doses ([2]; compound concentrations:100 nM and 1000 nM (sheet 'Lestaurtinib' of Supplementary Table 1),run:Lestaurtinib_02624_R2,Plate:MR020): 614 nM
- potency estimated from few doses ([2]; compound concentrations:100 nM and 1000 nM (sheet 'Lestaurtinib' of Supplementary Table 1),run:Lestaurtinib_02624_R3,Plate:MR020): 873 nM
- potency estimated from few doses ([2]; compound concentrations:100 nM and 1000 nM (sheet 'Lestaurtinib' of Supplementary Table 1),run:Lestaurtinib_02724_R2,Plate:MR021): 691 nM
- potency estimated from few doses [2, 3]: 628 nM
- potency estimated from few doses ([2]; compound concentrations:100 nM and 1000 nM (sheet 'Lestaurtinib' of Supplementary Table 1),run:Lestaurtinib_02741_R1,Plate:MR023): 772 nM
- potency estimated from few doses [2, 4]: 783 nM
- potency estimated from few doses [2, 5]: 1330 nM
- potency estimated from few doses [2, 6]: 922 nM
